Laboratory results published in PMC5540273 (PLoS ONE, 2017).

Key:
Details in all cases: concentration: 1 μM, replicates: in singlicate; n = 1
STK36 = system: STK36
STK39 = system: STK39
SYK = system: SYK
SgK110 = system: SgK110
TAK1 = system: T1, TAK1
T1 construct: gene MAP3K7

TAOK1 = system: TAOK1
TAOK2 = system: TAOK2
TAOK3 = system: TAOK3
TBK1 = system: TBK1
TEC = system: TEC
TESK1 = system: TESK1
TGFBR1 = system: TGFBR1
TGFBR2 = system: TGFBR2
TIE1 = system: TIE1
TIE2 = system: T2, TIE2
T2 construct: gene TEK

TLK1 = system: TLK1
TLK2 = system: TLK2
TNIK = system: TNIK
TNK1 = system: TNK1
TNK2 = system: TNK2
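Further: KINOMEscan kinase panel screen.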

SMILES | %Inh (STK36) | %Inh (STK39) | %Inh (SYK) | %Inh (SgK110) | %Inh (TAK1) | %Inh (TAOK1) | %Inh (TAOK2) | %Inh (TAOK3) | %Inh (TBK1) | %Inh (TEC) | %Inh (TESK1) | %Inh (TGFBR1) | %Inh (TGFBR2) | %Inh (TIE1) | %Inh (TIE2) | %Inh (TLK1) | %Inh (TLK2) | %Inh (TNIK) | %Inh (TNK1) | %Inh (TNK2)
O=C(Nc1cccc(-c2nn3ncccc3c2-c2ccnc(Nc3ccccc3)n2)c1)c1c(F)cccc1F [GSK198271] | 100% | 0% | 37% | 0% | 0% | 90% | 93.2% | 97.3% | 0% | 95.4% | 24% | 0% | 0% | 45% | 25% | 22% | 0% | 32% | 97.4% | 51%
COc1cc(Nc2nccc(-c3c(-c4cccc(NC(=O)c5c(F)cccc5F)c4)nn4ncccc34)n2)cc(OC)c1OC [GSK327238] | 100% | 13% | 74% | 69% | 15% | 58% | 39% | 63% | 12% | 95.2% | 51% | 1% | 11% | 90.6% | 96.9% | 42% | 12% | 80% | 100% | 69%
Cl.NC(=O)c1cccc(Nc2nccc(Nc3ccc(Oc4c(Cl)cccc4Cl)c(Cl)c3)n2)c1 [GW659009] | 0% | 0% | 0% | 0% | 1% | 9% | 0% | 8% | 0% | 0% | 0% | 0% | 29% | 33% | 0% | 0% | 0% | 0% | 36% | 0%
Cn1cc(-c2ccc3c(c2)CCN3C(=O)Cc2cccc(F)c2)c2c(N)ncnc21 [GSK2603358] | 0% | 12% | 18% | 0% | 30% | 0% | 0% | 0% | 19% | 8% | 39% | 0% | 0% | 89% | 48% | 0% | 0% | 0% | 0% | 3%
COc1cc(Nc2ncc3c(C)nc(-c4cc5ccccc5[nH]4)n3n2)cc(OC)c1OC [GW869516] | 6% | 0% | 53% | 0% | 48% | 0% | 0% | 0% | 58% | 0% | 1% | 14% | 0% | 46% | 32% | 0% | 0% | 47% | 49% | 17%
Cc1ccc(F)c(C(=O)Nc2cccc(-c3nn4ccccc4c3-c3ccnc(Nc4cccc(F)c4)n3)c2)c1F [GSK361061] | 99.1% | 18% | 45% | 0% | 0% | 33% | 18% | 41% | 29% | 75% | 28% | 43% | 21% | 55% | 27% | 8% | 0% | 29% | 88% | 43%
Cn1cc(-c2[nH]c3cc(NC(=O)[C@H](N)C4CCCCC4)cc4c3c2C=NNC4=O)cn1 | 0% | 59% | 55% | 92.1% | 52% | 0% | 0% | 0% | 82% | 43% | 15% | 0% | 66% | 83% | 42% | 8% | 1% | 91.9% | 68% | 48%
CN(C)S(=O)(=O)c1cc(-c2ccc3nccc(-c4cccc(S(N)(=O)=O)c4)c3c2)cnc1N [GSK1669921] | 0% | 0% | 0% | 0% | 0% | 18% | 0% | 7% | 2% | 12% | 0% | 0% | 0% | 26% | 0% | 0% | 0% | 13% | 42% | 9%
COc1cccc(C2=C(Nc3ccc(Cl)c(C(=O)O)c3)C(=O)NC2=O)c1 [SB-390769] | 0% | 13% | 34% | 57% | 0% | 100% | 100% | 100% | 100% | 0% | 20% | 0% | 6% | 25% | 17% | 5% | 0% | 0% | 0% | 17%
C[C@@H]1CC[C@@H](C(=O)Nc2ccccc2)CN1c1cc(-c2ccc3c(N)n[nH]c3c2)nc(N)n1 [GSK2286062] | 0% | 0% | 30% | 0% | 0% | 0% | 0% | 10% | 17% | 0% | 29% | 0% | 0% | 0% | 22% | 0% | 4% | 0% | 0% | 0%
c1ccc(Oc2ccc(Nc3ccnc4cc(-c5ccc(CNCCN6CCOCC6)o5)ccc34)cc2)nc1 [GW567145] | 0% | 1% | 14% | 0% | 0% | 0% | 0% | 0% | 1% | 39% | 3% | 0% | 0% | 0% | 0% | 0% | 0% | 30% | 27% | 37%
O=c1[nH]cc(-c2ccc(N3CCOCC3)cc2)c2sc(-c3cn[nH]c3)cc12 [GSK2276055] | 0% | 3% | 0% | 0% | 53% | 68% | 5% | 21% | 25% | 0% | 55% | 0% | 0% | 0% | 0% | 25% | 19% | 10% | 0% | 0%
Cc1ccc(C(=O)Nc2ccc(Nc3ccnc4cc(-c5nccs5)ccc34)cc2O)cc1.Cl [GW494702] | 35% | 0% | 5% | 15% | 0% | 0% | 0% | 0% | 0% | 0% | 15% | 40% | 0% | 16% | 5% | 0% | 0% | 36% | 46% | 96.9%
CN(c1ccc(NC(=O)Nc2cc(C(F)(F)F)ccc2F)cc1)c1ccnc(Nc2ccc(S(N)(=O)=O)cc2)n1 [GW809893] | 0% | 0% | 91.9% | 0% | 60% | 53% | 86% | 79% | 29% | 0% | 75% | 0% | 6% | 94.3% | 99.6% | 0% | 0% | 81% | 54% | 0%
Cc1ccc(S(=O)(=O)Nc2ccc(Nc3nccc(Nc4cccc5[nH]ncc45)n3)cc2)cc1 [GSK581271] | 0% | 1% | 31% | 0% | 0% | 0% | 0% | 0% | 9% | 9% | 13% | 20% | 91.2% | 9% | 0% | 0% | 0% | 0% | 0% | 27%
Cl.Cl.NCC(NCc1ccc(-c2ccnc3[nH]ccc23)s1)c1ccccc1 (stereo not shown) [GSK1321565] | 0% | 5% | 23% | 8% | 44% | 26% | 0% | 0% | 8% | 0% | 18% | 15% | 0% | 9% | 0% | 0% | 0% | 0% | 0% | 0%
Cl.c1ccc(-c2ccc3c(Nc4ccc5[nH]ccc5c4)ccnc3c2)nc1 [GW440138] | 0% | 0% | 0% | 0% | 0% | 0% | 0% | 0% | 12% | 0% | 23% | 53% | 4% | 0% | 0% | 1% | 0% | 58% | 24% | 4%
